B1: chr13:45957189:45957298:-|CDS|ENSG00000123200|unk|total|mutant (ssRNA)
RNA: GGGAGUUCUACAGUCCGACGAUCUGUUUUUGUUUUCUUCAAACCGGGCACCAUAAAACAAGCUUACACGAGUGCUCCAAUGGCCGACAAUGAAUUACUUCGAUUGAGUCUUCGGUUAUUUAAGCGGAAGACUACUUGCCAUGCCAACAGAGGAUUGAGCAUCA
B2: chrX:130230552:130230660:-|CDS|ENSG00000056277|unk|total|mutant (ssRNA)
RNA: GGGAGUUCUACAGUCCGACGAUCAUCAGAACGUCCAUGUGAUGAAGACAAGACUGAUUCAGAGACAGGAAAGUUGAUCAUGUCCGUCAAUGAGUUUUAUUAUGGAAGGCAUGAAGGAGUCACUGAGAAAGAGCCAAAGACUUACAACAGAGGAUUGAGCAUCA
B3: ENSG00000107863:be:win_2551|CDS|ENSG00000107863|bound_else_gene|NA|bound_elsewhere_windowed (ssRNA)
RNA: GGGAGUUCUACAGUCCGACGAUCUUAAUUCGCCGUCAGCUCUCACAUGACCACGAAUCUGUUGGCCCUCCUAGCCUGGAUGCUCAGCCCAACUCAAAGACAGAAAGAUCAAAAUCAUAUGAUGAGGGUCUGGAUGAUUACAGACAACAGAGGAUUGAGCAUCA
B4: chr20:57651677:57651767:-|3pUTR|ENSG00000124225|msi1_unk|FALSE|overlapping (ssRNA)
RNA: GGGAGUUCUACAGUCCGACGAUCGUUGAGCUGUGUCUUGAAGGCAAAAGAAAAAAAAUUUCUACAGUAGUCUUUCUUGUUUCUAGUUGAGCUGCGUGCGUGAAUGCUUAUUUUCUUUUGUUUAUGAUAAUUUCACUUAACUUUCAACAGAGGAUUGAGCAUCA
B5: ENSG00000124766:be:win_3701|3pUTR|ENSG00000124766|bound_else_gene|NA|bound_elsewhere_windowed (ssRNA)
RNA: GGGAGUUCUACAGUCCGACGAUCUCAGGUUUAUAGCUGUUGUGUUUAAAAAUUGAAAAAAGUGGAAAACAUCUUUGUACAUUUAAGUCUGUAUUAUAAUAAGCAAAAAGAUUGUGUGUAUGUAUGUUUAAUAUAACAUGACAGCAACAGAGGAUUGAGCAUCA
B6: chr4:1716041:1716142:-|3pUTR|ENSG00000168936|msi1|total|mutant (ssRNA)
RNA: GGGAGUUCUACAGUCCGACGAUCAGGCUUCCCCGAGCGCUCAGCAGGUGAAGGCAGCAGGGGCCAUGGCCGGGAGCCAGGCCCCGCUUUGAACUGAGUUUCAAGGGCUGCCAAAGAGGGGCAGUGGGUUGGGGUUGUUUUUACCAACAGAGGAUUGAGCAUCA
B7: chr6:158785413:158785514:-|CDS|ENSG00000092820|msi1|FALSE|unique (ssRNA)
RNA: GGGAGUUCUACAGUCCGACGAUCGAGCUCAUCCAGGACAUCACCCAGAAACUUUUCUUCCUCCAAGUGAAGGAAGGAAUCCUUAGCGAUGAGAUCUACUGCCCCCCUGAGACUGCCGUGCUCUUGGGGUCCUACGCUGUGCAGCAACAGAGGAUUGAGCAUCA
B8: chr10:113876644:113876745:+|CDS|ENSG00000196865|msi1|total|mutant (ssRNA)
RNA: GGGAGUUCUACAGUCCGACGAUCGGUUAAUGAUGCAGAUGCCAGCCUUUGGCAAGAACCCGAAGUUUCCUGCUGGCCAACUCCCGUCAUACUUGGACCUCGUGGAAACAUGUUGUUUUCUUUGAUUGGAGAGGGACACAAAGACAACAGAGGAUUGAGCAUCA
B9: chr1:212686416:212686790:-|three_prime_utr|ENSG00000123685|control|control|control (ssRNA)
RNA: GGGAGUUCUACAGUCCGACGAUCUUGUGCAGAUCCAGCAUGGAGGCCACCCUCAGGAGUGACUUCUCAUCCACCCUGGCAGCUAGUAGGUUCUGCUGUUAUGCAGAGCCAUUUCCUCUAGAAUUUGGAUAAUAAAGAUGCUUACAACAGAGGAUUGAGCAUCA
B10: ENSG00000184117:stop:overlap|stop_codon|ENSG00000184117|stop_codon|NA|stop_codon (ssRNA)
RNA: GGGAGUUCUACAGUCCGACGAUCUGGGCAACUGGAACACGUGGUAUGGGGAGCAGGACCAGGCAGGUCAUUCCUGGUUUUGGUAGAUUUCUAUCCAUACAGUACUUUUGCCAUUUCCUUUGGGAAAAAGACCUUUAAACCAUACAACAGAGGAUUGAGCAUCA
B11: chr20:32237940:32238012:+|3pUTR|ENSG00000101346|msi1_unk|total|mutant (ssRNA)
RNA: GGGAGUUCUACAGUCCGACGAUCUUUCAAAGAUACAAAUAUUUACACCGUUUUAAUCAUGUAAUAUAUACAAUUUAAUGUCCCCGUGUUUUACUUAACCGUGUAUCAUGUUUUCCCUGUUGGUAUGCCGCCUGGAUAAAUGCUCAACAGAGGAUUGAGCAUCA
B12: chr4:152882748:152882856:+|CDS|ENSG00000164144|unk|FALSE|unique (ssRNA)
RNA: GGGAGUUCUACAGUCCGACGAUCCAGAAACUGCUGGCUAAAAAUGGAGAGACUCUUCUUGGGGCCAUUAAUUUUUUCAUUGCUAGUGUGAACACUUUGGUGAAUAAAACCAUUGAAGAUACAUUAAUGACUGUGAAACAGUAUCAACAGAGGAUUGAGCAUCA
B13: chrX:13662881:13662996:+|CDS|ENSG00000176896|unk|total|mutant (ssRNA)
RNA: GGGAGUUCUACAGUCCGACGAUCUCGAAUUCUCUGUCUUCCCAAGACGUUGCAAAACUCAGUGAAAUGAUUGUGCCUGAAAACCGAGCCAUUCAAUUGAAACCUAAGGAAGAGCAUUUUGGGGAUGGUGACCCUGAAUCCACUCAACAGAGGAUUGAGCAUCA
B14: chr10:116672031:116672132:-|3pUTR|ENSG00000165868|msi1|total|mutant (ssRNA)
RNA: GGGAGUUCUACAGUCCGACGAUCCCUUUCCUGCCUUGCAUUAAUGCUAUCUCCCUGUGUACUGUUUCUCUUAAAUGAGCAGACCGAAAUCUGCAGUGUUGGCAGACCGGUGAUGGAGAGGAUGAUAAUUUUAUCUUCUGGCCACAACAGAGGAUUGAGCAUCA

Over roughly 5,800 sequences, “enrichment r” has its median near 0.68; the highest 2% begin near 11. A selection follows.

The record followed here is paper PMC12136788.

This test concerns the target T1, UNK ZnF1-6 (called full-length) (human, UniProt Q9C0B0 30-357).
T1 sequence: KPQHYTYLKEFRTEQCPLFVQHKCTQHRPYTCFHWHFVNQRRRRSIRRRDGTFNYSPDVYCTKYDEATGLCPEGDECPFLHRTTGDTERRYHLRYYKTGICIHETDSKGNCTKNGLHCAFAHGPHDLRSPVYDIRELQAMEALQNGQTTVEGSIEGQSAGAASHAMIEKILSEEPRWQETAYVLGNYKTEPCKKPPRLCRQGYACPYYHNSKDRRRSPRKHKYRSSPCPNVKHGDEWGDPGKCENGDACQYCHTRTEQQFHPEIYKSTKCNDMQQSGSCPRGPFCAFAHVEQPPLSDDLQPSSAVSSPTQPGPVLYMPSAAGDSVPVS
In words: nsRBNS (natural sequence RNA bind-n-seq); RBNS binding buffer (assumed for nsRBNS): 25 mM Tris pH 7.5, 150 mM KCl, 3 mM MgCl2, 0.01% Triton X-100, 500 ug/ml BSA, 20 U/ml SUPERase-In, 4 C; UNK is unkempt and MSI1 is Musashi-1; names of the RNAs are library labels; protein concentration not given here; high values mean tight binding.
Regarding B1, the binding signal amounted to 0.325 enrichment R. The molecule B2 gave a binding signal of 0.608 enrichment R.

Regarding B3, the binding signal is 0.436 enrichment R.

Consider B4, for which the binding signal turned out to be 1.22 enrichment R. B5 had a binding signal of 0.65 enrichment R. B6 had a binding signal of 0.696 enrichment R. For the molecule B7, the binding signal is 0.521 enrichment R.

In turn, B8 gave a binding signal of 0.577 enrichment R. On to B9, for which the binding signal is 0.63 enrichment R. Next, B10: 0.898 enrichment R. In the case of B11, the binding signal was determined as 0.548 enrichment R. For the molecule B12, the binding signal was 0.365 enrichment R.

In turn, B13 registered a binding signal of 0.441 enrichment R. B14 showed a binding signal of 0.548 enrichment R.
